# Inconclusive results are not listed. A call without a number means that no potency is given here. The source made the active and inactive calls. Calls come from the whole dose curve; as a rule, active = well fitted inhibition curve with a large enough effect; inconclusive = small, poorly fitted or top-dose-only effect; inactive = flat fitted curve, though single readings scatter. Starred links: 1 amine or outer side, 2 acyl side, 3 side chain; linkers in the order of their positions; H or OH if unused. Positions of bridges follow the written chain, without caps; N, C: chain ends. Non-standard residues stand in square brackets, D forms with d. Residues, ends and D or L forms follow the SMILES beside them. ξ: configuration not given here. *: point of attachment. X3 = C[C@@H](Oc1ccc([C@H](N[*:1])C(=O)[*:2])cc1)[C@]1(/C=C\C(=O)[*:3])CO1; d(aIle) = CC[C@H](C)[C@@H](N)C(=O)O; X2 = CC(C)[C@@H](O)C(C)C(=O)*; ξNMeF = CNC(Cc1ccccc1)C(=O)O; ξT = CC(O)C(N)C(=O)O; ξS = NC(CO)C(=O)O
# Test: qHTS for Inflammasome Signaling Inhibitors: IL-1-beta AlphaLISA screen against the NCATS CANVASS Library (AID 1347379);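 note: human THP-1 cells primed with LPS then triggered with ATP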
# Details: THP-1 LPS/ATP, IL-1B AlphaLISA secretion, 16 h; series mostly up to 57.5 µM
# From the text: Natural products and their derivatives continue to be wellsprings of nascent therapeutic potential. However, many laboratories have limited resources for biological evaluation, leaving their previously isolated or synthesized compounds largely or completely untested. To address this issue, the Canvass library of natural products was assembled (https://tripod.nih.gov/canvass), in collaboration with academic and industry researchers, for quantitative high-throughput screening (qHTS) across a diverse set of cell-based and biochemical assays. The pure (>85% purity by liquid chromatography/mass spectrometry [LC/MS]) Canvass library of 346 natural products were submitted by 45 academic laboratories and companies around the world. We collected pure natural products to circumvent deconvolution and structure elucidation due to time and resource limitations. The library was formatted into 1536-well plates and evaluated in 50 qHTS (in an 11-pnt concentration series) bioassays with broad scope of disease-relevant mechanisms. The resulting data set from 50 different assays was then systematically analyzed to identify overall trends and specific natural products with interesting biological activities. Reported herein are the results of each individual qHTS and their corresponding assay protocol. A qHTS assay, based on AlphaLISA technology, was developed to screen the NCATS CANVASS library to look for novel inflammasome inhibitors. The assay detects IL-1B using AlphaLISA anti-IL-1B acceptor and donor beads. Human THP-1 cells were incubated with Canvass compound for 1 hr, followed by stimulation with lipopolysaccharide and ATP to induce inflammasome activation. Compounds that inhibit activation is flagged and validated. A decreased emission signal, indicating reduced IL-1B secretion, is the desired outcome for this assay. National Center for Advancing Translational Sciences (NCATS), Rockville, MD National Institute of Health (NIH), Bethesda, Maryland
# IL-1-beta qHTS protocol: Three microliters containing 3000 THP-1 cells were dispensed into the wells of solid, white, tissue culture treated Greiner 1,536-well plates. Library compounds and positive control, Glyburide, were pin-transferred (23 nL) by a Kalypsys pin-tool equipped with a 1,536-pin array, resulting in final compound concentration ranges of 2.5 nM to 57.5 uM. After 1 hr of cell culture incubation (37 °C, 5% CO2), 1 microL of 1 microg/mL lipopolysaccharide (250 ng/mL, final) and 5 mM ATP (1.25 mM, final) were added to stimulate the cells. After 16 hr of cell culture incubation with the compounds, 1.5 uL of anti-IL-1B acceptor beads (6 ug/mL, final) and biotinylated antibody (0.6 nM, final) were added to the plate, followed by a 1 hr incubation at ambient temperature. To detect the secreted IL-1B, 1.5 uL of AlphaLISA SA-Donor beads (24 ug/mL, final) were added, followed by 30 min of incubation in the dark at ambient temperature. The AlphaLISA signal was read by a PerkinElmer EnVision plate reader with an ultrasensitive luminescence detector and 1536 Plate HTS AlphaScreen aperture (excitation of 680nm and emission of 615nm).
# Potency is the fitted concentration of half-maximal effect.
row,Compound,Potency
1,CCCCC1CC[C@H]2CCCC(CCC)N12 (some centres undefined),inactive
2,O[C@H]1C=C[C@@]23CCN(Cc4cc5c(cc42)OCO5)[C@@H]3C1,inactive
3,CC[C@H]1CN2CCc3c([nH]c4cccc(OC)c34)[C@@H]2C[C@@H]1/C(=C\OC)C(=O)OC,inactive
4,CO[C@H]([C@@H](C)[C@H]1O[C@]1(C)C[C@H](C)/C=C/C=C(\C)[C@H]1O[C@@H](CC(=O)O)CC[C@@H]1C)[C@@H](C)O,0.0385 µM (active)
5,CO[C@H]1C[C@H](O[C@H]2[C@@H](O)C[C@H](O[C@H]3CC[C@]4(C=O)[C@H]5CC[C@]6(C)C(C7=CC(=O)OC7)CC[C@]6(O)[C@@H]5CC[C@]4(O)C3)O[C@@H]2C)O[C@H](C)[C@H]1O[C@H]1C[C@@H](OC)[C@@H](O[C@@H]2O[C@H](CO)[C@@H](O)[C@H](O)[C@H]2O)[C@@H](C)O1 (some centres undefined),1.53 µM (active)
6,C[C@]12CC(O)C3[C@@H](CC[C@@H]4C[C@@H](O)CC[C@]34CO)[C@@]1(O)CC[C@@H]2C1=CC(=O)OC1 (some centres undefined),12.2 µM (active)
7,CO[C@@H](/C=C/CC/C=C/C(=O)O)[C@@H](O)[C@H](C)/C=C(\C)[C@H](O)[C@H](C)C(=O)CCCC1CC(=O)NC(=O)C1,inactive
8,CCCC[C@@H]1CC[C@H]2CCCC(CCCO)N12 (some centres undefined),inactive
9,C=CC(C)(C)[C@@]12C[C@H]3C(=O)N/C(=C/c4cnc[nH]4)C(=O)N3[C@@H]1Nc1ccccc12,inactive
10,C/C=C1/CN2CC[C@@]34c5ccccc5N(C)[C@@H]3[C@@H]2C[C@@H]1[C@H]4C(=O)OC,inactive
11,CC[C@H](C)[C@H]1NC(=O)[C@@H](NC(=O)C(C)[C@H](O)C(C)C)[C@@H](C)OC(=O)C2COC(=O)CNC(=O)/C=C\[C@]3(CO3)[C@@H](C)Oc3ccc(cc3)[C@H](NC1=O)C(=O)N(C)C(Cc1ccccc1)C(=O)NC(C(C)O)C(=O)N2 (some centres undefined) (X2-T[d(aIle)][X3][ξNMeF][ξT][ξS]; ester 1-C; linker 3-6 via G),inactive
12,C[C@]12CCC3[C@@H](CC[C@@H]4C[C@@H](O)CC[C@]34CO)[C@@]1(O)CC[C@@H]2C1=CC(=O)OC1 (some centres undefined),1.93 µM (active)
13,C=C[C@]12C=CCN3CC[C@@]4(c5ccccc5NC(=O)[C@@H]4C1)[C@@H]32,inactive
14,C[N+](C)(C)CCc1c[nH]c2ccccc12,inactive
15,C/C(=C\[C@H](C)C(=O)C[C@H](O)CC1CC(=O)NC(=O)C1)[C@@H]1OC(=O)/C=C/CC/C=C/C=C/[C@@H]1C,2.43 µM (active)
16,C/C=C1/CN2C3CC1C1=CCC(=O)N4c5ccccc5[C@@]3(C[C@@H]2C2=C[C@H]3C5CC6N(CC[C@@]67c6ccccc6N(C2=O)[C@@H]37)C/C5=C/C)[C@H]14 (some centres undefined),21.7 µM (active)
17,CO[C@H]1[C@H](O[C@H]2CC[C@]3(C=O)[C@H]4CC[C@]5(C)[C@@H](C6=CC(=O)OC6)CC[C@]5(O)[C@@H]4CC[C@]3(O)C2)O[C@H](C)[C@H](O)[C@@H]1OC,0.685 µM (active)
18,CCC(=O)N[C@@H](C[C@H](C)C(Cl)(Cl)Cl)C(=O)N1C(=O)C=C(OC)[C@@H]1C[C@H](C)C(Cl)Cl,inactive
19,c1ccc2nc3c(cc2c1)[nH]c1ccccc13,inactive
20,C/C=C/[C@@H]1[C@H]2C[C@@H](C)CC[C@@H]2C(C)=C[C@H]1C(=O)c1c(O)c(-c2ccc(O)cc2)c[nH]c1=O,inactive
21,CCCC[C@@H](C)/C=C1/CN2CCC[C@H]2[C@@](C)(O)[C@@H]1O,inactive
22,C1=C2CCCN[C@H]2C2CC1[C@H]1CCCCN1C2 (some centres undefined),inactive
23,CO[C@@]12c3c(C)cc(O)c4c(=O)occ(c34)C(=O)[C@@H]1[C@]13COC(=O)c4c(O)cc(C)c(c41)C(=O)[C@H]2[C@@H]3OC(C)=O,inactive
24,C=C(C)[C@H]1C(=O)c2c3c(cc4c5c(n1c24)[C@@]1(C)[C@@H](CC[C@H]2[C@](C)(/C=C/C=C(\C)C(=O)O)[C@@H](O)CC[C@@]21C)C5)C1=CC(C)(C)OC(C)(C)[C@H]1[C@@H]3O,inactive
25,CC(C)CC1C(=O)O[C@H](C(C)C)C(=O)N(C)C(CC(C)C)C(=O)O[C@@H](C(C)C)C(=O)N(C)C(CC(C)C)C(=O)O[C@H](C(C)C)C(=O)N(C)C(CC(C)C)C(=O)O[C@@H](C(C)C)C(=O)N1C (some centres undefined),inactive
26,C=CC(C)(C)[C@@]12C[C@H]3C(=O)N/C(=C\c4cnc[nH]4)C(=O)N3[C@@H]1Nc1ccccc12,inactive
27,COC1C(O)C(C)OC(OC2C(Oc3cccc4c(O)c5c(=O)oc6ccc(C)c7c(=O)oc(c34)c5c67)OC(C)C(O)C2O)C1O (centres undefined),27.3 µM (active)
28,CC[C@@H]1CN2CCC3(Nc4cccc(OC)c4C3=O)[C@@H]2C[C@@H]1/C(=C\OC)C(=O)OC (some centres undefined),inactive
29,C=C[C@H]1CN2CCc3c([nH]c4cccc(OC)c34)[C@@H]2C[C@@H]1/C(=C\OC)C(=O)OC,inactive
